Test systems include SK-MEL-2 melanoma; EKVX NSCLC; SN12C renal; UO-31 renal; ACHN renal; CAKI-1 renal; A498 renal; CCRF-CEM leukemia; MOLT-4 leukemia; SR leukemia; RPMI-8226 leukemia; OVCAR-8 ovarian; OVCAR-5 ovarian; OVCAR-4 ovarian; SK-OV-3 ovarian; IGROV1 ovarian; OVCAR-3 ovarian; NCI/ADR-RES ovarian; HS 578T breast; TK-10 renal.
Common to all, as to test: NCI-60 one-dose screen, 48 h (100 = growth as untreated, 0 = no growth, -100 = all killed)
What all share (details): 10 µM unless noted

This is part of a sample that, as a whole, favours compounds with a hit. Of some 83,000 tested, about 20% had one in any assay.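 How to read the values: 0–100, growth inhibition (40 = 60% inhibited); 0, no net growth; -100 to 0, cell death (-40 = 40% of starting cells died; -100 = all dead).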 Unmarked numbers belong to inactive results. The source made the active and inactive calls. How the source made its calls: active means growth percent below 10; inactive means the rest.

Regarding `O=c1cc(-c2nccc3c2[nH]c2ccccc23)c2cc(Cl)ccc2o1`, the growth in the experiment on SK-MEL-2 melanoma is 30.2%; in the experiment on EKVX NSCLC it was 62.1%; in the experiment with SN12C renal, 62.4%; in the experiment with UO-31 renal, 58.1%; in the experiment with ACHN renal, 47.3%; in the experiment with CAKI-1 renal, 54.6%. The growth in the experiment with A498 renal is 31.8%; with CCRF-CEM leukemia it was 31.2%; with MOLT-4 leukemia, 44.3%; in the experiment with SR leukemia, 15.2%; in the experiment with RPMI-8226 leukemia, 39.3%; in the experiment on OVCAR-8 ovarian, 54.4%. Also, the growth with OVCAR-5 ovarian was 111%; with OVCAR-4 ovarian, 56.6%; in the experiment on SK-OV-3 ovarian, 41.3%; in the experiment on IGROV1 ovarian it was 61.3%; with OVCAR-3 ovarian it was 7.46% (active); in the experiment on NCI/ADR-RES ovarian, 33.4%.
Consider `N#C/C(=C/C=C/c1ccccc1)S(=O)c1ccccc1` (stereo not given), for which the growth in the experiment on SK-MEL-2 melanoma was -15.9% (active); in the experiment on EKVX NSCLC, -6.51% (active); in the experiment with SN12C renal, -52.5% (active); in the experiment on UO-31 renal, -63.4% (active); with ACHN renal, -74.4% (active); with CAKI-1 renal, -25.6% (active). Also, the growth is -68.4% (active) with A498 renal; -5.68% (active) in the experiment with CCRF-CEM leukemia; -1.2% (active) with MOLT-4 leukemia; 3.12% (active) in the experiment with SR leukemia; -8.55% (active) in the experiment with RPMI-8226 leukemia; 14.1% in the experiment on OVCAR-8 ovarian. In addition, the growth in the experiment with OVCAR-5 ovarian is -55.4% (active); with OVCAR-4 ovarian, 18.6%; with SK-OV-3 ovarian it was 32.3%; in the experiment on IGROV1 ovarian, 1.27% (active); in the experiment on OVCAR-3 ovarian, -82.2% (active); in the experiment with HS 578T breast, 15.8%. Moreover, the growth in the experiment with NCI/ADR-RES ovarian was 11.9%.
Regarding `CC(C)CCc1nc2ccc(NCc3ccc(OCCN4CCC(C)CC4)cc3)cc2[nH]1`, the growth is 110% in the experiment on SK-MEL-2 melanoma; 78.5% in the experiment with EKVX NSCLC; 69.9% in the experiment with SN12C renal; 57.4% in the experiment with UO-31 renal; 97.3% with ACHN renal; 64.8% in the experiment with CAKI-1 renal. Also, the growth with A498 renal was 79.3%; with CCRF-CEM leukemia, 67.3%; in the experiment on MOLT-4 leukemia, 62.3%; in the experiment on SR leukemia, 14.2%; with RPMI-8226 leukemia, 68.6%; with OVCAR-8 ovarian, 96.6%. In addition, the growth is 95% with OVCAR-5 ovarian; 80.6% with OVCAR-4 ovarian; 102% with SK-OV-3 ovarian; 79.3% in the experiment on IGROV1 ovarian; 71.9% with OVCAR-3 ovarian; 84.3% in the experiment with HS 578T breast. The growth with NCI/ADR-RES ovarian was 97%.
As to `COc1ccc(NC(=O)c2sc3nc(C)c(C(=O)c4ccccc4)cc3c2N)cc1`, the growth in the experiment on SK-MEL-2 melanoma is 88.8%; in the experiment with EKVX NSCLC, 94.7%; in the experiment on SN12C renal it was 99.5%; in the experiment on UO-31 renal it was 90%; in the experiment with ACHN renal, 95.1%; in the experiment with CAKI-1 renal it was 92.9%. Besides, the growth in the experiment with A498 renal is -9.31% (active); in the experiment with CCRF-CEM leukemia, 95%; in the experiment with MOLT-4 leukemia, 88.5%; in the experiment on SR leukemia it was 81.2%; in the experiment on RPMI-8226 leukemia, 101%; in the experiment on OVCAR-8 ovarian, 101%. Also, the growth with OVCAR-5 ovarian was 82.8%; in the experiment on OVCAR-4 ovarian it was 91.1%; with IGROV1 ovarian, 101%; in the experiment on OVCAR-3 ovarian it was 103%; with HS 578T breast it was 83.5%; with NCI/ADR-RES ovarian, 108%.
With `COc1ccc(NC(=O)c2ccc(NC3=C(c4ccc(Cl)cc4)C(=O)NC3=O)cc2)cc1`, the growth in the experiment with SK-MEL-2 melanoma was 70.4%; in the experiment with EKVX NSCLC it was 84.7%; in the experiment with SN12C renal, 88.6%; in the experiment on UO-31 renal, 64.6%; in the experiment on ACHN renal it was 85.9%; with CAKI-1 renal, 83.9%. Moreover, the growth in the experiment with A498 renal is 87.5%; with CCRF-CEM leukemia it was 85.1%; in the experiment with MOLT-4 leukemia, 52.6%; in the experiment on SR leukemia, 57.1%; in the experiment with RPMI-8226 leukemia, 73.8%; in the experiment with OVCAR-8 ovarian, 84.8%. In addition, the growth in the experiment with OVCAR-5 ovarian was 100%; in the experiment on OVCAR-4 ovarian it was 84.1%; with SK-OV-3 ovarian it was 69.8%; with IGROV1 ovarian it was 92.8%; with OVCAR-3 ovarian it was 89.2%; in the experiment with HS 578T breast, 102%. Moreover, the growth in the experiment on NCI/ADR-RES ovarian was 88.3%.
For the compound `COc1ccc(-c2ccc(-c3ccc(C(=N)N)o3)o2)cc1`, the growth in the experiment on SK-MEL-2 melanoma is 54%; with EKVX NSCLC, 58.4%; with SN12C renal, -23.9% (active); with UO-31 renal it was 45.5%; in the experiment with TK-10 renal, 61.9%; in the experiment on ACHN renal it was 41.6%. Also, the growth in the experiment with CAKI-1 renal is 34.4%; with CCRF-CEM leukemia, 5.45% (active); in the experiment on MOLT-4 leukemia, 27.7%; in the experiment on SR leukemia it was -4.13% (active); in the experiment on RPMI-8226 leukemia it was 14.3%; in the experiment on OVCAR-8 ovarian it was 28.9%. In addition, the growth in the experiment with OVCAR-5 ovarian was 38.4%; in the experiment with OVCAR-4 ovarian it was 58.8%; with SK-OV-3 ovarian, 35.8%; in the experiment on IGROV1 ovarian, 57.1%; in the experiment on OVCAR-3 ovarian, -27.8% (active); with HS 578T breast, 56.2%. Moreover, the growth in the experiment with NCI/ADR-RES ovarian was 14.4%.
Regarding `N#C/C(=N\Nc1ccccc1)C(=O)Nc1cc(-c2ccccc2)nn1-c1ccccc1`, the growth in the experiment with SK-MEL-2 melanoma is 22.6%; with EKVX NSCLC, 28.3%; in the experiment with SN12C renal, 3.41% (active); in the experiment on UO-31 renal, 29.7%; in the experiment on TK-10 renal it was 38.6%; in the experiment with ACHN renal it was 39%. In addition, the growth in the experiment on CAKI-1 renal is 37.9%; in the experiment on CCRF-CEM leukemia it was 26.6%; in the experiment on MOLT-4 leukemia, 33.3%; in the experiment with SR leukemia it was 62.3%; in the experiment on RPMI-8226 leukemia it was 18.5%; with OVCAR-8 ovarian it was 40.6%. For the same compound, the growth with OVCAR-5 ovarian is 72.2%; in the experiment with OVCAR-4 ovarian, 22.1%; with SK-OV-3 ovarian, 31.3%; with IGROV1 ovarian, 30.6%; in the experiment on OVCAR-3 ovarian, 12.4%; with HS 578T breast it was 41.9%. Besides, the growth with NCI/ADR-RES ovarian was 41.5%.
`COc1cc2ncnc(Nc3ccc(S(=O)(=O)Nc4cc(C)on4)cc3)c2cc1OCCCN1CCOCC1`: the growth in the experiment on SK-MEL-2 melanoma was 101%; in the experiment with EKVX NSCLC, 93.4%; in the experiment on SN12C renal, 104%; with UO-31 renal it was 88.1%; with ACHN renal it was 106%; with CAKI-1 renal, 98%. In addition, the growth in the experiment on A498 renal is 104%; with CCRF-CEM leukemia it was 104%; with MOLT-4 leukemia, 101%; in the experiment with SR leukemia it was 103%; in the experiment on RPMI-8226 leukemia, 106%; with OVCAR-8 ovarian, 98.2%. Also, the growth in the experiment on OVCAR-5 ovarian was 106%; with OVCAR-4 ovarian, 94.8%; with SK-OV-3 ovarian, 95%; with IGROV1 ovarian, 108%; with OVCAR-3 ovarian it was 113%; in the experiment with HS 578T breast it was 103%. Moreover, the growth in the experiment on NCI/ADR-RES ovarian was 106%.

These data come from PubChem BioAssay (NCI).
